Results from the supplement of paper PMC6555819.

Key:
Assay in all cases: PBM binding z-score (relative to random genomic background probes); higher = stronger binding; sequences stand for … in GC…GCGATTGACAGCGTAGAATGAAGG
[1] = tested on: PPARg:RXRa DBDmut IVT, anti-RXR (DBD mutation: RXRa K156A/R161A, NR concentration 270 nM, RXRa partner concentration 90 nM)
Summary of the method: (§1)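 Binding z-scores take random background probes as their reference. They come from custom Agilent 4×180K protein-binding microarrays incubated 1 h with ligand-free nuclear receptor dimers, with antibodies against each partner (one per run) detecting binding. Scanned fluorescence was regression-normalized.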

[2] = tested on: PPARg:RXRa IVT, anti-PPARg (NR concentration 270 nM, RXRa partner concentration 90 nM)
Summary of the method: as §1

[3] = tested on: PPARg DBDmut:RXRa IVT, anti-PPARg (DBD mutation: PPARg1 K132A/R137A, NR concentration 270 nM, RXRa partner concentration 90 nM)
Summary of the method: as §1

[4] = tested on: PPARg DBDmut IVT, anti-PPARg (DBD mutation: PPARg1 K132A/R137A, NR concentration 270 nM)
Summary of the method: as §1

[5] = tested on: PPARg homodimer (NR concentration 180 nM)
Summary of the method: as §1

[6] = tested on: PXR:RXRa (NR concentration 270 nM, RXRa partner concentration 90 nM)
Summary of the method: as §1

[7] = tested on: PXR homodimer (NR concentration 270 nM)
Summary of the method: as §1

[8] = tested on: RARa:RXR (NR concentration 270 nM, RXRa partner concentration 90 nM)
Summary of the method: as §1

[9] = tested on: RARa homodimer (NR concentration 270 nM)
Summary of the method: as §1

[10] = tested on: RARb:RXRa (NR concentration 270 nM, RXRa partner concentration 90 nM)
Summary of the method: as §1

[11] = tested on: RARb homodimer (NR concentration 270 nM)
Summary of the method: as §1

[12] = tested on: RARg:RXRa (NR concentration 270 nM, RXRa partner concentration 90 nM)
Summary of the method: as §1

[13] = tested on: RARg homodimer (NR concentration 270 nM)
Summary of the method: as §1

[14] = tested on: RXRa DBDmut IVT, anti-RXR (DBD mutation: RXRa K156A/R161A, NR concentration 90 nM)
Summary of the method: as §1

[15] = tested on: RXRa homodimer (NR concentration 180 nM)
Summary of the method: as §1

[16] = tested on: THRa:RXRa (NR concentration 90 nM, RXRa partner concentration 90 nM)
Summary of the method: as §1

[17] = tested on: THRa homodimer (NR concentration 90 nM)
Summary of the method: as §1

[18] = tested on: VDR homodimer (NR concentration 270 nM)
Summary of the method: as §1

Sequence	PBM binding z-score [1]	PBM binding z-score [2]	PBM binding z-score [3]	PBM binding z-score [4]	PBM binding z-score [5]	PBM binding z-score [6]	PBM binding z-score [7]	PBM binding z-score [8]	PBM binding z-score [9]	PBM binding z-score [10]	PBM binding z-score [11]	PBM binding z-score [12]	PBM binding z-score [13]	PBM binding z-score [14]	PBM binding z-score [15]	PBM binding z-score [16]	PBM binding z-score [17]	PBM binding z-score [18]
CCAGATAGGTGAAAGGTAACTCAGTCTGGTACGC	5.2	4.32	0.289	-0.0951	1.74	1.02	0.111	2.13	0.659	1.31	1.04	1.53	0.944	0.181	2.46	0.97	0.0815	0.348
CCGACTGGGGCATAAGGTTTCCATAAGCCAGCCC	3.04	2.38	-1.41	-1.66	-0.419	-0.536	-0.762	-0.479	0.00521	0.514	-0.165	-0.272	-0.139	-0.156	-0.0441	-7.82e-06	-0.206	-0.137
CGTCCAAGGTCAAGGTCAGTGTAAGAGACTCGAA	3.46	4.48	2.06	0.0248	3.45	5.09	1.07	5.28	2.14	5.47	4.82	6.56	7.36	3.69	6.28	4.39	3.57	3.32
CCTTATGGGTCAAGGTTATAGCACGGGTGGTACG	4.52	5.46	1.19	0.531	2.47	2.43	0.248	3.32	0.847	3.63	2.91	4.01	4.26	0.11	3.78	2.22	0.64	1
GCGACTGGGACATCAGCAGGTTACCATAACTTAA	1.95	1.18	-0.236	-1.24	-0.146	-0.226	-0.651	-0.109	-0.694	0.0627	0.428	-0.00527	0.0107	-0.5	0.176	0.674	0.0254	-0.459
AGAACGAGGGCAATGAGTTGAAAGCACGGGTGGC	3.01	2.76	0.626	-0.78	0.52	1.67	5.02	0.551	-0.34	2.03	1.14	1.26	1.51	2.17	1.07	1.22	-0.343	3
TCGAGTAGGTTACCAATGGGGCATTTAGCTTTCT	3.03	2.59	-0.535	-0.583	-0.292	0.195	-0.763	0.343	-1.23	0.686	0.597	1.09	0.384	0.219	0.324	-0.0531	-0.844	-0.414
CCTATTAGCTGACCATAAGGGCAACCGAAGCTCG	0.163	0.429	-0.689	0.266	1.42	0.183	0.353	0.375	0.765	1.18	1.61	0.474	0.729	0.637	0.376	1.38	1.18	0.435
CGTCAAAGTTCAACGTAACGTAACAGAAAGCAGC	0.266	1.76	0.727	1.04	2.48	4.4	2.41	3.07	1.3	5.18	3.83	5.52	5.97	4.56	4.19	1.78	-0.366	3.03
TCATTTAGGTAAACAGGTGAAAGTCCGTAAGTTA	3.9	3.97	1.38	1.49	1.97	1.01	0.929	1.52	1.74	1.08	1.09	0.646	0.406	1.59	0.903	1.52	1.13	0.754
CCTAGTTGGTCAGGAGGTCACAGACCGGATATGA	1.33	3.88	0.154	0.248	3.25	4.28	1.01	4.9	1.4	3.79	4.29	5.27	4.13	0.184	5.2	3.57	2.15	2.05
CCTAGCAGGCCAATCTGGGTCCCTCAAGGCTTGA	1.13	0.925	-1.33	-1.81	-1.12	-0.641	-0.809	-0.522	-0.809	0.0212	-0.121	-0.601	-0.841	-0.491	-0.782	0.746	-0.658	-0.612
CAGCCTAGGCCAGGGCCAGTATAGGAGGAACGTT	-0.58	-0.938	-1.07	-1.68	-1.39	-1.04	-0.58	-0.83	-0.971	-0.0787	-0.366	-0.536	0.11	-1.57	-0.601	-0.884	-0.601	-0.322
CGTCCAAGGGCAGAGAGGTCAGTGAATGCCGAGT	0.812	1.16	-1.66	-1.28	1.16	3.43	6.33	2.56	-0.0232	3.92	4.03	3.5	4.06	1.49	2.27	2.68	0.704	3.19
